Reference: PubChem BioAssay

tested on: Inhibin beta A chain (activin A); assay: small molecules binding activin A – biochemical, small-molecule microarray, 635 nm fluorescence scan, primary screen (AID 1107); settings: INHBA, higher = more signal;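 further: mouse activin A protein probed at 4.33 µg/mL on printed slides; score merges bound-protein fluorescence near 667 nm with spot signal-to-noise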

Compared with `CC(C)C[C@@H]1NC(=O)[C@H]2C[C@@H](C(=O)O)[C@@H](c3ccc(O)cc3)N2C1=O`, `CC(C)(C)OC(=O)CC[C@]1(C(N)=O)COC(c2ccc(OCCCO)cc2)=N1` is lower in composite z-score: 1.05 for the first, 0.976 for the second.

Compared with `O=C1O[C@@H](c2ccccc2)[C@@H](c2ccccc2)N2[C@@H](c3ccccc3OCCO)[C@]3(C(=O)Nc4ccc(C#CCCO)cc43)[C@@H](C(=O)O)[C@H]12`, `C=CCC(OC(C)=O)[C@@H]1[C@@H](N(Cc2cc3ccccc3o2)C(=O)Cc2ccc(F)cc2)c2cc(OCCCO)ccc2N1C(=O)Cc1ccc(OC)cc1` (stereo partly specified) is lower in composite z-score: 1.24 for the first, 0.772 for the second.

First: CO[C@H]1COC(=O)[C@H](C)COC(=O)CC=C[C@@H](C)[C@H](OC)COC(=O)CC=C[C@@H]1C
Second: CO[C@@H]1COC(=O)[C@H](C)NC(=O)[C@@H](C)COC(=O)CCC[C@H]1C
The composite z-score of the first is higher: 1.28 for the first, -0.0431 for the second.
